Inconclusive results are not listed. Calls of active or inactive are those of the source. How the source made its calls: active means hit-call score of the fitted dose curve at least 0.9, where 1 is the maximum; inconclusive means response in the unintended direction; inactive means score below 0.9.
How the values were obtained:
[1] = target: human Caspase 2 (CASP2), CASP2 (gene 835) (UniProt P42575); experiment: NVS_ENZ_hCASP2: NovaScreen (NVS) Enzymatic Assay for human Caspase 2 (CASP2) (AID 2283135)
In short: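 Single-point duplicate testing at 25 uM preceded concentration series topping at 50 uM. Activity of the recombinant E. coli-derived protease was followed by fluorescent substrate cleavage 1 h post-dosing, relative to DMSO.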

[2] = target: human Matrix Metalloproteinase-1 (MMP1), MMP1 (gene 4312) (UniProt P03956); experiment: NVS_ENZ_hMMP1: NovaScreen (NVS) Enzymatic Assay for human Matrix Metalloproteinase-1 (MMP1) (AID 2283181)
In short: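 Cell-free fluorescent substrate assay of human MMP1, read after 1 h. A single 25 uM duplicate screen was followed by concentration series to a maximum of 50 uM for actives meeting threshold; inhibition analysed against DMSO baseline.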

[3] = system: rat Monoamine Oxidase, MAO-A, Peripheral (MAOAP), gene 29253; experiment: NVS_ENZ_rMAOAP: NovaScreen (NVS) Enzymatic Assay for rat Monoamine Oxidase, MAO-A, Peripheral (MAOAP) (AID 2283237)
In short: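 Scintillation counting tracked MAO-A activity in a cell-free rat liver mitochondrial membrane prep, read 1.17 hours after compound addition. Single-point duplicate testing at 25 uM preceded concentration-response follow-up; activity was fitted relative to DMSO.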

[4] = target: rat Monoamine Oxidase, MAO-B, Central (MAOBC), Maob (gene 25750) (UniProt P19643); experiment: NVS_ENZ_rMAOBC: NovaScreen (NVS) Enzymatic Assay for rat Monoamine Oxidase, MAO-B, Central (MAOBC) (AID 2283238)
In short: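 Here MAO-B activity in rat brain preparations is quantified radiometrically, counts taken at 1.17 hours. Concentration-response runs reach 50 uM, with plate controls, and values are fitted as loss of signal from the DMSO baseline.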

[5] = target: rat Monoamine Oxidase, MAO-B, Peripheral (MAOBP), Maob (gene 25750) (UniProt P19643); experiment: NVS_ENZ_rMAOBP: NovaScreen (NVS) Enzymatic Assay for rat Monoamine Oxidase, MAO-B, Peripheral (MAOBP) (AID 2283242)
[6] = system: rat Monoamine Oxidase, MAO-A, Central (MAOAC), gene 29253; experiment: NVS_ENZ_rMAOAC: NovaScreen (NVS) Enzymatic Assay for rat Monoamine Oxidase, MAO-A, Central (MAOAC) (AID 2283243);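 further: potency refers to inhibition seen as signal drop below DMSO baseline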
In short: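 Scintillation read-out of MAO-A activity in rat brain lysate, 1.5 h post-dosing. Primary single-concentration screen: 25 uM, duplicate; actives re-tested in concentration series. DMSO = negative control/baseline.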

[7] = target: human AMP-activated Protein Kinase, alpha 1 (AMPKa1), PRKAA1 (gene 5562) (UniProt Q13131); experiment: NVS_ENZ_hAMPKa1: NovaScreen (NVS) Enzymatic Assay for human AMP-activated Protein Kinase, alpha 1 (AMPKa1) (AID 2283130)
Chain of human AMP-activated Protein Kinase, alpha 1 (AMPKa1), PRKAA1 (gene 5562) (Q13131 whole entry, looked up): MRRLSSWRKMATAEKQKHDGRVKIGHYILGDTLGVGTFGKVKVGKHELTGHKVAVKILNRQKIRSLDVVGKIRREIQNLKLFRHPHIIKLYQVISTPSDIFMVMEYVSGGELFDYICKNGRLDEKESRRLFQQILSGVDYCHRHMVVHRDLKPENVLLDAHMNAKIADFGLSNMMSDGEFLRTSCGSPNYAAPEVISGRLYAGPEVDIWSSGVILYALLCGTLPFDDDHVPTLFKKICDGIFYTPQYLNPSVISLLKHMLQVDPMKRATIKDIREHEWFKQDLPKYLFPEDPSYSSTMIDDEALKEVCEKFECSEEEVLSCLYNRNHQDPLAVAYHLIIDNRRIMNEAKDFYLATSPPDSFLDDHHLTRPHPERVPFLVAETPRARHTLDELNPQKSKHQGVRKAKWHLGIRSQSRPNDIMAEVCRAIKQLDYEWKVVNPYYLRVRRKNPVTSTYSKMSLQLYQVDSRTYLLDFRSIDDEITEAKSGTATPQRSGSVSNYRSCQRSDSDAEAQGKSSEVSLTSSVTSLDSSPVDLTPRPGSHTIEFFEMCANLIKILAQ
In short: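 Compounds were screened in duplicate at 25 uM, and those reaching ~30% inhibition were titrated up to 50 uM. The enzyme was recombinant human AMPKα1, and kinase turnover was read by fluorescence/mobility shift 1 h post-dosing as loss of signal versus DMSO.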

[8] = target: human Aurora Kinase A - serine/threonine-protein Kinase 6 (AurA), AURKA (gene 6790) (UniProt O14965); experiment: NVS_ENZ_hAurA: NovaScreen (NVS) Enzymatic Assay for human Aurora Kinase A - serine/threonine-protein Kinase 6 (AurA) (AID 2283142)
Chain of human Aurora Kinase A - serine/threonine-protein Kinase 6 (AurA), AURKA (gene 6790) (O14965 whole entry, looked up): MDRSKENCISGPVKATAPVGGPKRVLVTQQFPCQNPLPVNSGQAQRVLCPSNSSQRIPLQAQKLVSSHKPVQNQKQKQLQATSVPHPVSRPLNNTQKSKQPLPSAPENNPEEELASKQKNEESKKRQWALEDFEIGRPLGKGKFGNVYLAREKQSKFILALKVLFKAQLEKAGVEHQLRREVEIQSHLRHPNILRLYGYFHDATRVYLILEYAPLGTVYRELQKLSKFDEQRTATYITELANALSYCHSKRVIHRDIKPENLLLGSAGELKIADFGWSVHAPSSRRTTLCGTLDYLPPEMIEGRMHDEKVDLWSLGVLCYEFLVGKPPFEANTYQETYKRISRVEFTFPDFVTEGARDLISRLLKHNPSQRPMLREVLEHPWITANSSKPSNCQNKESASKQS
In short: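 Recombinant human AurA activity read by fluorescence after mobility-shift separation of product from substrate; 1 hour incubation. Chemicals first run in duplicate at 25 uM, then concentration series to 50 uM if over threshold; fitted relative to DMSO.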

[9] = target: human Fibroblast Growth Factor Receptor 1 (FGFR1), FGFR1 (gene 2260) (UniProt P11362); experiment: NVS_ENZ_hFGFR1: NovaScreen (NVS) Enzymatic Assay for human Fibroblast Growth Factor Receptor 1 (FGFR1) (AID 2283159)
Chain of human Fibroblast Growth Factor Receptor 1 (FGFR1), FGFR1 (gene 2260) (P11362 whole entry, looked up): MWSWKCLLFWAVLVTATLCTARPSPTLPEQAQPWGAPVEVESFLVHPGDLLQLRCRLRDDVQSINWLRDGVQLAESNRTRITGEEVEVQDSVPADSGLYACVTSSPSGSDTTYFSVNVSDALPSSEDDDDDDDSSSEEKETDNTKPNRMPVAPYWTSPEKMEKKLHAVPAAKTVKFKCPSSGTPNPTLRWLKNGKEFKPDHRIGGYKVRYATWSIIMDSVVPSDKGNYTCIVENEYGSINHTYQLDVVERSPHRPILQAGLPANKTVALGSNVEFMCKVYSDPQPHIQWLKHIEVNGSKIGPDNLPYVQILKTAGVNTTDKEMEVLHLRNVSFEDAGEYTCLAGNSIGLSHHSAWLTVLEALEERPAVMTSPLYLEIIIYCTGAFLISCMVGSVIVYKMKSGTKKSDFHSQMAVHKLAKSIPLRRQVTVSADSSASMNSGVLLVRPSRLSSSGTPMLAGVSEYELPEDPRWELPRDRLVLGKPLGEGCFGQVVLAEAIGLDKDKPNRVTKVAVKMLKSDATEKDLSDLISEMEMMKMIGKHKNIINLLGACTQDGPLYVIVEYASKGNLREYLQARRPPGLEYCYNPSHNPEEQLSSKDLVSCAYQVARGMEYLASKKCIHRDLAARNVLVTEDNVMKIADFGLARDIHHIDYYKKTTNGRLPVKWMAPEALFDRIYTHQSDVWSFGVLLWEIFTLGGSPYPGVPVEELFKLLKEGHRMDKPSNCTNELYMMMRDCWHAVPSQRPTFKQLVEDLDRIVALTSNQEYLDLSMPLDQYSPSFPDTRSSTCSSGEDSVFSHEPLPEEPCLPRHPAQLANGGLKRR
In short: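 Cell-free recombinant kinase with fluorescent substrate, product separated by electrophoretic mobility shift; read 1 hour after dosing, loss of signal relative to DMSO. Initial screen in duplicate at 25 uM, actives followed in concentration series.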

[10] = target: human Mitogen-Activated Protein Kinase 1 (MAPK 1), MAPK1 (gene 5594) (UniProt P28482); experiment: NVS_ENZ_hMAPK1: NovaScreen (NVS) Enzymatic Assay for human Mitogen-Activated Protein Kinase 1 (MAPK 1) (AID 2283175)
Chain of human Mitogen-Activated Protein Kinase 1 (MAPK 1), MAPK1 (gene 5594) (P28482 whole entry, looked up): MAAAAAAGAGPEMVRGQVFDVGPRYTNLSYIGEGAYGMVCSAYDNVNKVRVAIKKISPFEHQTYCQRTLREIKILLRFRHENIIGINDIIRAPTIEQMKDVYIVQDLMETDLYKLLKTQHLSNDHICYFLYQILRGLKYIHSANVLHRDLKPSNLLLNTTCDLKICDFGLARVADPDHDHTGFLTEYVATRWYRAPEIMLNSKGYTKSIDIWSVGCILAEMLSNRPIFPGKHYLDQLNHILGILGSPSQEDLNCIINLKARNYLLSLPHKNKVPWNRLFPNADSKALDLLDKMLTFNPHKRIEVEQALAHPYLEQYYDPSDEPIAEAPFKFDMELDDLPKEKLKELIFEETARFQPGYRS
In short: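 Cell-free recombinant human MAPK1 enzymatic assay, fluorescence/electrophoretic mobility shift read at 1 h; loss of signal vs DMSO. Primary screen in duplicate at 25 uM; actives (e.g. ≥30% inhibition) run as concentration-response up to 50 uM.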

[11] = target: human MET Proto-Oncogene, Receptor Tyrosine Kinase (MET), MET (gene 4233) (UniProt P08581); experiment: NVS_ENZ_hMet: NovaScreen (NVS) Enzymatic Assay for human MET Proto-Oncogene, Receptor Tyrosine Kinase (MET) (AID 2283180)
In short: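 Hits from a 25 uM duplicate screen were retested in concentration series up to 50 uM. Enzyme activity was measured by fluorescence after electrophoretic separation of product from substrate, 1 h after compound addition, relative to DMSO.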

[12] = target: human p21 Activated Kinase 4 (PAK4), PAK4 (gene 10298) (UniProt O96013); experiment: NVS_ENZ_hPAK4: NovaScreen (NVS) Enzymatic Assay for human p21 Activated Kinase 4 (PAK4) (AID 2283189)
Chain of human p21 Activated Kinase 4 (PAK4), PAK4 (gene 10298) (O96013 whole entry, looked up): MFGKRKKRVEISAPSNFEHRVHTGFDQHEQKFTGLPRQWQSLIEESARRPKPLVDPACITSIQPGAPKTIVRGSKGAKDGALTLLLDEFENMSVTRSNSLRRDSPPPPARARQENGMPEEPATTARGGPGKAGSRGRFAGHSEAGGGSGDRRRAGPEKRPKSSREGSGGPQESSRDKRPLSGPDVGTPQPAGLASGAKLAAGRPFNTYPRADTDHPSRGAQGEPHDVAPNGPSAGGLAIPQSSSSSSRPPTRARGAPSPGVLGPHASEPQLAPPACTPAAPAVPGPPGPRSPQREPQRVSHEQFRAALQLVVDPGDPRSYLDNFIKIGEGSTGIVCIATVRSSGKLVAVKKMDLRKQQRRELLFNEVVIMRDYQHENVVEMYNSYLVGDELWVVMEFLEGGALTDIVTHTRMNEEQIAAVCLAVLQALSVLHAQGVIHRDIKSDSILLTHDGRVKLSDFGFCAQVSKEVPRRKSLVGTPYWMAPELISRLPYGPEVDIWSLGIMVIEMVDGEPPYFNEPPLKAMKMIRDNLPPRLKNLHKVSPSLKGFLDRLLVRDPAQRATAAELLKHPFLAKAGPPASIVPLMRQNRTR
In short: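 Extracted PAK4 enzyme activity read by fluorescence with mobility-shift separation 1 h after chemical addition. Duplicate single-concentration screen at 25 uM, DMSO as negative control.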

[13] = target: human Phosphatase and Tensin Homolog (PTEN), PTEN (gene 5728) (UniProt P60484); experiment: NVS_ENZ_hPTEN: NovaScreen (NVS) Enzymatic Assay for human Phosphatase and Tensin Homolog (PTEN) (AID 2283203)
Chain of human Phosphatase and Tensin Homolog (PTEN), PTEN (gene 5728) (P60484 whole entry, looked up): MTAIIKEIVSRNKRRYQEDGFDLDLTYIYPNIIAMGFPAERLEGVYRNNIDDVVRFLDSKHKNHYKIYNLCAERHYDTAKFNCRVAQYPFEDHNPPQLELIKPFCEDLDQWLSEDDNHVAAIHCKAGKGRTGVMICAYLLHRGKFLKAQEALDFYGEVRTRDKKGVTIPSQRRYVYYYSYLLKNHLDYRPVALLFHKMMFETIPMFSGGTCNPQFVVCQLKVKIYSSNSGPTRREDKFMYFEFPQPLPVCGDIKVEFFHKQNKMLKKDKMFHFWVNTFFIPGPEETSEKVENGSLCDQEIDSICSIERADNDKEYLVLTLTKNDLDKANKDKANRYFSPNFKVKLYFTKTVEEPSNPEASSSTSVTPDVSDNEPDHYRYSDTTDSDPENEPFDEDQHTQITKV
In short: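 Loss of fluorescent product signal after mobility-shift separation reports PTEN activity, recombinant human enzyme, 1 h after compound addition. Single 25 uM duplicate screen, then concentration-response on actives; DMSO baseline.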

[14] = target: human Protein Tyrosine Phosphatase Non-receptor Type 2 (PTPN2), PTPN2 (gene 5771) (UniProt P17706); experiment: NVS_ENZ_hPTPN2: NovaScreen (NVS) Enzymatic Assay for human Protein Tyrosine Phosphatase Non-receptor Type 2 (PTPN2) (AID 2283207)
In short: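 Activity measured as fluorescence after mobility-shift separation of substrate and product, 1 h after compound. Duplicate single-point 25 uM primary testing, concentration series for actives; inhibition scored as signal loss relative to DMSO baseline.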

[15] = target: human Raf-1 Proto-Oncogene, serine/threonine Kinase (RAF1), RAF1 (gene 5894) (UniProt P04049); experiment: NVS_ENZ_hRAF1: NovaScreen (NVS) Enzymatic Assay for human Raf-1 Proto-Oncogene, serine/threonine Kinase (RAF1) (AID 2283216)
Chain of human Raf-1 Proto-Oncogene, serine/threonine Kinase (RAF1), RAF1 (gene 5894) (P04049 whole entry, looked up): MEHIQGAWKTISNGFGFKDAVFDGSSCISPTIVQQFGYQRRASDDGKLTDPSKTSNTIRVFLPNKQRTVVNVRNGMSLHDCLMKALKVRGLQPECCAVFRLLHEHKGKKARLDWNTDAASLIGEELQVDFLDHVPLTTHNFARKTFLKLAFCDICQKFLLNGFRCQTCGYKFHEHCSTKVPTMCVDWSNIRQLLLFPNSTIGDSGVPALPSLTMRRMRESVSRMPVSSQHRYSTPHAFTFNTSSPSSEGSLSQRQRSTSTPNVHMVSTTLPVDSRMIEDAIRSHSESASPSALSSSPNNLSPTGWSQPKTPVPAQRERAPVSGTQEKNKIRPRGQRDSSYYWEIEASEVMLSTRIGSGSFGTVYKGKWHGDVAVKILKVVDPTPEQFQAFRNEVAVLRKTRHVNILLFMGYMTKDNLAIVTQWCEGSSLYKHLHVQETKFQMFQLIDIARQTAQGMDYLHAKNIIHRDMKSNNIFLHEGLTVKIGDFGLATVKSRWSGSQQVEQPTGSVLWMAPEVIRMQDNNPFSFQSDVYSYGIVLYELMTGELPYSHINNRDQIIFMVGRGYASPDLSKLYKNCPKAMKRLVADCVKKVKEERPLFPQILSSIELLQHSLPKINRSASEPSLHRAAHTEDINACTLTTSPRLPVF
In short: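 Single-point screening at 25 uM (duplicate), followed by singleton concentration-response to 50 uM maximum for chemicals exceeding threshold. Enzyme activity from fluorescent substrate-product mobility-shift separation after 1 h, relative to DMSO.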

[16] = target: human Tyrosine Protein Kinase Receptor Tie-2 (Tie2), TEK (gene 7010) (UniProt Q02763); experiment: NVS_ENZ_hTie2: NovaScreen (NVS) Enzymatic Assay for human Tyrosine Protein Kinase Receptor Tie-2 (Tie2) (AID 2283225)
Chain of human Tyrosine Protein Kinase Receptor Tie-2 (Tie2), TEK (gene 7010) (Q02763 whole entry, looked up): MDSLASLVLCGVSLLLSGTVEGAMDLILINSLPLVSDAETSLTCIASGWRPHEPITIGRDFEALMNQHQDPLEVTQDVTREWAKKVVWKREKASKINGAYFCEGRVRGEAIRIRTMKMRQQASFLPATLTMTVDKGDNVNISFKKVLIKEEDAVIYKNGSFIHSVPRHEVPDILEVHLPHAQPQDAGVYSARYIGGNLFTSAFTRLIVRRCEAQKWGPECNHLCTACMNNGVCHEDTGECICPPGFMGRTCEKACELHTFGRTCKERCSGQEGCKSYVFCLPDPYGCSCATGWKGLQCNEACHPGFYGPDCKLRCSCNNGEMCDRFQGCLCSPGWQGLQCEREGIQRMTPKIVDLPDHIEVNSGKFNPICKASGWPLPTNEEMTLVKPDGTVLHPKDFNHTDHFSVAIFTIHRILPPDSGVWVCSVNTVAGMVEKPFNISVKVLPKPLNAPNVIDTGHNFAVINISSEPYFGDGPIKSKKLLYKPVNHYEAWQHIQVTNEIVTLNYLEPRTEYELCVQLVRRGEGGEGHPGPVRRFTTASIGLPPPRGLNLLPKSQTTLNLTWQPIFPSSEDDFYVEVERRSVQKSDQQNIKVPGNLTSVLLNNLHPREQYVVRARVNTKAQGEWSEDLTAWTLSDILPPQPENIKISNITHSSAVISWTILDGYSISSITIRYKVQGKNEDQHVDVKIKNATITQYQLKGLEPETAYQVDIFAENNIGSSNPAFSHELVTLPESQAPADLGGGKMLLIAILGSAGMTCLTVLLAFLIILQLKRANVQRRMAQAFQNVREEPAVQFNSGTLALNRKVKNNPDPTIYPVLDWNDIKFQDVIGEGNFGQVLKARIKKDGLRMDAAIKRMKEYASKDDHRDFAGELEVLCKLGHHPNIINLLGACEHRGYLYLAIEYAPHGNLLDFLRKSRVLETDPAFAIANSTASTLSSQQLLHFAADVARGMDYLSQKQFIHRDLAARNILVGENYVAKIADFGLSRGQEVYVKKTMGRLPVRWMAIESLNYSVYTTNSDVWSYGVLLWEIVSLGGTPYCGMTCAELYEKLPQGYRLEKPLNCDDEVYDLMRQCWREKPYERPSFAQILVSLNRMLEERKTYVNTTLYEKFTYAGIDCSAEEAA
In short: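 Substrate and product were separated by mobility shift and detected by fluorescence after a 1-hour reaction with recombinant Tie2. Chemicals passing a 25 uM single-point screen were titrated to a maximum of 50 uM. Results were normalized to DMSO baseline.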

[17] = target: human Ephrin type-A Receptor 2 (EphA2), EPHA2 (gene 1969) (UniProt P29317); experiment: NVS_ENZ_hEphA2: NovaScreen (NVS) Enzymatic Assay for human Ephrin type-A Receptor 2 (EphA2) (AID 2283155)
In short: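 Enzyme activity of recombinant EphA2 read by fluorescence after mobility-shift separation, 1 h after dosing. Chemicals first tested at 25 uM (duplicate); those passing threshold run as concentration series, top 50 uM, single replicate, relative to DMSO.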

[18] = target: human NIMA (Never In Mitosis Gene A)-Related Kinase 2 (NEK2), NEK2 (gene 4751) (UniProt P51955); experiment: NVS_ENZ_hNEK2: NovaScreen (NVS) Enzymatic Assay for human NIMA (Never In Mitosis Gene A)-Related Kinase 2 (NEK2) (AID 2283188)
In short: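 Compounds were first screened in duplicate at 25 uM, with actives followed up in concentration series. Recombinant NEK2 activity, cell-free, was read 1 h after dosing by fluorescence intensity after mobility-shift separation. Signal loss was scored against DMSO.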

PPP2CA (gene 5515) = PPP2CA (gene 5515) (UniProt P67775); experiment: NVS_ENZ_hPPP2CA: NovaScreen (NVS) Enzymatic Assay for human Protein Phosphatase 2 Aatalytic subunit Alpha (PPP2CA) (AID 2283199)
In short: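 Cell-free phosphatase activity: fluorescent substrate turnover by recombinant human enzyme, resolved by mobility shift at 1.33 h. Compounds passing the 25 uM duplicate primary screen were rerun in singleton series with a 50 uM top concentration.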

Caspase-1 (Homo sapiens) = Caspase-1 (Homo sapiens) (UniProt P29466); experiment: NVS_ENZ_hCASP1: NovaScreen (NVS) Enzymatic Assay for human Caspase 1 (CASP1) (AID 2283132)
In short: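 Compounds were first tested in duplicate at 25 uM, with follow-up concentration series up to 50 uM. The bacterially expressed enzyme was read by fluorescence at 1 h post-dosing. Signal loss versus DMSO baseline indicates reduced enzyme activity.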

[19] = target: human Ephrin type-B Receptor 2 (EphB2), EPHB2 (gene 2048) (UniProt P29323); experiment: NVS_ENZ_hEphB2: NovaScreen (NVS) Enzymatic Assay for human Ephrin type-B Receptor 2 (EphB2) (AID 2283156)
In short: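 Compounds were first tested in duplicate at 25 uM, with hits rerun singly in concentration series up to 50 uM. Enzyme activity on fluorescent substrate was read at 1 h by mobility-shift separation, scored as signal loss relative to DMSO.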

[20] = ATG_M_32_XSP2: Attagene TRANS-FACTORIAL Multi-Species (XSP2) HepG2 Assay for M19 Transcription Factor (Internal Marker) (AID 2283826)
In short: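 Total RNA is taken from compound-treated HepG2 cells after 24 h and reverse-transcribed; reporter cDNA is PCR-amplified, end-labelled with 6-FAM, digested with HpaI for 2h at 37 C and sized by capillary electrophoresis. Activity is fitted in the positive direction against DMSO.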

[21] = TOX21_TRB_BLA_Agonist_Followup_viability: Viability Assessment in the Tox21 Thyroid Hormone Receptor beta Agonism Beta-lactamase (BLA) Follow-Up Assay (AID 2283956)
In short: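 Viability was read as CellTiter-Glo luminescence in the same wells as the TRb-bla agonist read-out. HEK293T GAL4-TRb LBD cells were treated for 18 h (37C, 5% CO2) at 11 concentrations in triplicate. Fits were bidirectional versus DMSO baseline.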

[22] = target: human IkappaB Kinase alpha (IKKa), CHUK (gene 1147) (UniProt O15111); experiment: NVS_ENZ_hIKKa: NovaScreen (NVS) Enzymatic Assay for human IkappaB Kinase alpha (IKKa) (AID 2283167)
In short: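 Compounds first run in duplicate at 25 uM, those meeting threshold (e.g. 30% inhibition) retested to maximum 50 uM. Enzyme activity of recombinant IKKa measured by fluorescence with electrophoretic mobility shift separation, 1 hour post-dosing, DMSO baseline.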

[23] = target: Bile acid receptor (Homo sapiens) (UniProt Q96RI1); experiment: NVS_NR_hFXR_Agonist: NovaScreen (NVS) Nuclear Receptor Binding Assay for human Farnesoid X Receptor Agonism (FXR) (AID 2283347)
In short: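 Agonist-mode FXR assay read by time-resolved FRET 1 h after compound addition, using isolated human receptor protein without cells. Duplicate 25 uM single-point primary screen, concentration series for confirmed actives; DMSO as baseline.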

Measured: AC50

O=[N+]([O-])c1ccc(O)cc1
inactive: [1]
active: [2] 16.9 µM | [3] 19.2 µM | [4] 18.1 µM | [5] 39.1 µM | [6] 16.6 µM

Cc1ncc([C@@H](CCCCCCc2ccc3c(n2)NCCC3)CC(=O)O)cn1
inactive: [7] | [8] | [9] | [10] | [11] | [12] | [13] | [14] | [15] | [16]

O=S1(=O)CCCO1
inactive: [8]

Cc1nc(-c2ccccn2)ncc1C(=O)Nn1cc(C)c2cc(F)ccc21
inactive: [8] | [17] | [9] | [10] | [11] | [18] | [12] | PPP2CA (gene 5515) | [13] | [16]

CCCCCCC(C)OC(=O)COc1nc(F)c(Cl)c(N)c1Cl (stereo unspecified)
inactive: Caspase-1 (Homo sapiens) | [19] | [6]

O=C(O)Cc1cc(I)c(Oc2ccc(O)c(I)c2)c(I)c1
active: [8] 1.37 µM
inactive: [7] | [18] | [15] | [20] | [21]

CCc1c(C(=O)NN2CCCCC2)nn(-c2ccc(Cl)cc2Cl)c1-c1ccc(Br)cc1
inactive: [7] | [8] | [9] | [22] | [10] | [12] | [13] | [15] | [16] | [23]

Reference: PubChem BioAssay (EPA / NIEHS)
